Rows were chosen to be rich in hits. Some 5.8% of all compounds tested hit in one or more screens of this group.
12-LOX inh: Primary qHTS assay for inhibitors of human arachidonate 12S-lipoxygenase (ALOX12): Round 2. Polyunsaturated fatty acid lipoxygenase ALOX12 (Homo sapiens), P18054. purified 12hLO, xylenol orange hydroperoxide absorbance. Potency, µM (doses to about 108 µM), for inactives: at the highest dose activity change, negative = inhibition, hits mostly inhibitors. 580,000 compounds, 1.1% hits; further: on the % scale 0 is the no-effect control and ±100 the full control effect
Target sequence (P18054 whole entry, looked up): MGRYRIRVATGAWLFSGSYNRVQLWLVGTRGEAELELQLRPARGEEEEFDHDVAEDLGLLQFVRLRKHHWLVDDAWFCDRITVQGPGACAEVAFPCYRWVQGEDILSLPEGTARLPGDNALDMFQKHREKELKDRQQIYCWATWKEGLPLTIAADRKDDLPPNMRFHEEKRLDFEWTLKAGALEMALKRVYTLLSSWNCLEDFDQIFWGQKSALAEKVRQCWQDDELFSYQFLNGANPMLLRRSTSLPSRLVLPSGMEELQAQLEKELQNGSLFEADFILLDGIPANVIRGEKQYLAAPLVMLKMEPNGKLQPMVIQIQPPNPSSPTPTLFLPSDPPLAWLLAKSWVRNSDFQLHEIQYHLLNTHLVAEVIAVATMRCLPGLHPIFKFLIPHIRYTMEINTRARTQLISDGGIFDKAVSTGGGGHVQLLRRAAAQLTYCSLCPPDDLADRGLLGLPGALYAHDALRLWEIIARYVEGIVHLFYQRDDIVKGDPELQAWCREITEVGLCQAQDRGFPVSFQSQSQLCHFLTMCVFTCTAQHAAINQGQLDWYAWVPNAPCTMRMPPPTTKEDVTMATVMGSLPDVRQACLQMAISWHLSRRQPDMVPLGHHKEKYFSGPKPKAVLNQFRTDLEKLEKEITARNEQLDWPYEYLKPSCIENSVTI
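Purified human 12hLO at 150 nM in 25 mM Hepes, 0.01% Triton X-100, pH 7.0, preincubated 15 min at room temperature with compound. Reaction started with 40 uM arachidonic acid, 30 min at room temperature. Hydroperoxide measured by Fe-xylenol orange, 573/405 nm absorbance ratio.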
KB-V1 cytotox: qHTS assay for MDR1-selective chemotherapeutics: Primary screen using the drug-selected MDR subline cells KB-V1; KB-V1 MDR cells viability, CellTiter-Glo, 72 h; Potency, µM (top dose mostly 46.1 µM), most hits filed as cytotoxic; 400,000 compounds, 3.4% hits; AID 1347076, 2019; further: on the % scale 0 is the no-effect control and ±100 the full control effect; nearly all actives have a fitted effect of over 60% in size
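Readout: CellTiter-Glo luminescence, 10 min after addition. Cells: KB-V1 MDR subline, 72 h at 37 degrees C with compound. Analysis: corrected, normalized data fitted to concentration-effect curves.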
SW480 rerep: A quantitative high throughput screen for small molecules that induce DNA re-replication in SW480 colon adenocarcinoma cells. SW480 DNA re-replication, Hoechst DNA content imaging, 48 h. Potency, µM (highest dose often 46.1 µM), for inactives: at the top dose re-replication activation, hits mostly activators. 340,000 compounds, 1.8% hits; further: % of control where 0% means no effect; nearly all actives have a fitted effect of over 55% in size
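DNA re-replication was detected as more nuclei of elevated Hoechst intensity after 48 hr exposure to compound (23 nL pinned per well of 250 cells).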
MCF10A rerep: A quantitative high throughput screen for small molecules that induce DNA re-replication in MCF 10a normal breast cells. MCF 10A DNA re-replication, Hoechst nuclear intensity, 48 h. 350,000 compounds, 2.9% hits. Potency, µM (titrated, usually from 46.1 µM), without a hit: at the highest dose activity, positive = re-replication, usual class: activators; further: % of control where 0% means no effect; nearly all actives have a fitted effect of over 50% in size
KB-3-1 tox: qHTS assay for MDR1-selective chemotherapeutics: Primary screen using the parental adenocarcinoma cell KB-3-1. Potency, µM (highest dose often 46.1 µM), usual class: cytotoxic. KB-3-1 viability, CellTiter-Glo ATP luminescence, 72 h. 400,000 compounds, 1.4% hits; further: on the % scale 0 is the no-effect control and ±100 the full control effect; nearly all actives have a fitted effect of over 60% in size
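Using CellTiter-Glo luminescence, growth of non-resistant KB-3-1 adenocarcinoma cells is assessed 72 h after pin-tool compound addition at 37 °C. Normalized responses across the concentration series yield fitted curves.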
PINK1 modulator: A Quantitative High throughput Screen to Identify Chemical Modulators of PINK1 Expression | PINK1 immunofluorescence, high-content cytometry, 24 h | Potency, µM (top dose mostly 76.6 µM), without a hit: at the top dose activation (PINK1 increase), actives largely listed as activators | 410,000 compounds, 0.2% hits | AID 624263, 2012; active means well fitted activation curve with a large enough effect; inconclusive means small, poorly fitted or top-dose-only effect; cell line not stated here; further: % of control where 0% means no effect; nearly all actives have a fitted effect of over 65% in size
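Cells are seeded, rested 12 hours, then given compound at five concentrations or DMSO for 24 hours. After fixation, blocking and antibody staining, PINK1 amount and mitochondrial localization are scored; CCCP serves as control.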
An asterisk follows results filed as active; i = inactive; ? = inconclusive; · = not tested or not shown; ! = repeats disagree; [ ] = another dose, or the depositor's remark. Unless noted, the call rests on the fitted dose curve; in most records, active means well fitted curve in the direction sought with a large enough effect; inconclusive means small, poorly fitted or top-dose-only effect, or another doubt; inactive means no such curve, though single readings can be large; an effect the other way counts as inactive or inconclusive. Potency means the concentration at half of the fitted maximal effect.

SMILES	12-LOX inh	KB-V1 cytotox	SW480 rerep	MCF10A rerep	KB-3-1 tox	PINK1 modulator
CC(=O)OCC1=C(C(=O)O)N2C(=O)C(NC(=O)CCn3nc(C)c(Cl)c3C)C2SC1 (stereo unspecified)	-26.6%	i	?	27.0%	i	0.6%
CCC1=NN(C(=O)c2ccccc2Br)C(O)(c2ccc(Br)cc2)C1 (stereo unspecified)	1.3%	i	12.3%	11.8%	i	-1.5%
COc1ccc(-n2cnnc2SCC(=O)NC2CCCCC2)cc1	159.3%	23.1µM*	3.0%	1.1%	i	-2.0%
Cc1ccc(C)c(Sc2ccc(NC(=O)/C=C/c3cccs3)cc2)c1	-0.9%	·	·	·	·	·
c1ccc2nccnc2c1	·	?	·	·	4.61µM*	0.0%
O=C(CC1Sc2ccc(C(F)(F)F)cc2NC1=O)NOC1CCCCO1 (stereo unspecified)	3.4%	·	·	·	·	·
c1coc(-c2cc3nc(NC4CCCCC4)ccn3n2)c1	44.7µM*	i	·	·	i	3.1%
CCn1c2ccccc2c2cc(NC(=O)c3cc(OC)cc(OC)c3)ccc21	-2.1%	2.31µM*	0.651µM*	1.46µM*	?	11.5%
Cc1ccc(Nc2nc(-c3c[nH]c(C(=O)N4CCCC4)c3)cs2)cc1F	-82.5%	·	·	·	·	·
CCOc1ccc(NC(=O)c2ccc(F)c(S(=O)(=O)N(CC)Cc3ccccc3)c2)cc1	?	·	·	·	·	1.1%
Cc1cc2c(cc1C)CSC(c1c(O)ccc3ccccc13)SC2	-31.9%	i	18.2%	18.4µM*	?	-1.5%
CCc1ccc(/C=N/NC(=O)c2cc(C3CC3)nc3ccc(Br)cc23)s1	?	4.11µM*	18.4µM*	1.58µM*	4.61µM*	?
CSc1ccc(OC2CCN(Cc3ccccc3)CC2)cc1	-26.3%	16.4µM*	?	?	i	?
COc1cccc(Nc2nc3ccc(C(=O)c4ccccc4)cc3n3cnnc23)c1	7.1%	i	18.4µM*	9.2µM*	i	6.7%
COc1cc(OC)c(OC)cc1/C=C/c1nc2cc3ccccc3cc2c(=O)n1-c1ccc(F)cc1F	?	i	·	·	11.6µM*	1.1%
Cc1nn(Cc2ccc(F)cc2)c(C)c1NC(=O)c1cnn2c1NC(c1cccs1)CC2C(F)(F)F (stereo unspecified)	-11.1%	20.6µM*	2.9%	8.7%	i	0.2%[38.3 µM]
Cc1ccc(-c2nc(CSCc3ccc(C#N)cc3)cs2)cc1	1.1%	·	·	·	·	·
COc1ccc(-c2noc(-c3ccc(Cl)cc3[N+](=O)[O-])n2)cc1OC	11.4%	18.4µM*	0.4%	-2.8%	i	7.6%
COC(=O)c1cccc(C23CC4(C2)[C@H](CN(Cc2ccc(C(F)(F)F)cc2)[C@@H]4c2ccccc2)C3c2ccc(Cl)nc2)c1 (stereo partly specified)	-22.1%	i	2.7%	?	i	1.8%
Cc1ccc2nc3c(c(Nc4ccc(C)c(C)c4)c2c1)CCC3	-15.8%	18.4µM*	·	·	i	?
Cc1ccc(-n2nc3ccc(NC(=O)c4cccc([N+](=O)[O-])c4C)cc3n2)cc1	-0.8%	?	?	13µM*	i	0.0%
CCOC(=O)Nc1ccc2c(c1)N(C(=O)OC)c1ccccc1CC2	0.0%	5.8µM*	?	?	?	1.9%
Cc1c(C)c2ccc(OCC(=O)N(C)C)c(C)c2oc1=O	-10.3%	i	0.9%[9.22 µM]	-12.0%	i	-1.6%
Nc1c(C(=O)c2ccc(F)cc2)oc2ccccc12	-5.0%	i	16.5%	7.31µM*	?	?
Cn1c(SCC(=O)NC2CCCCC2)nnc1-c1ccccc1F	-8.2%	i	9.2µM*	-20.3%	i	1.4%
SMILES	12-LOX inh	KB-V1 cytotox	SW480 rerep	MCF10A rerep	KB-3-1 tox	PINK1 modulator
Cc1ccc(OCC(O)Cn2c(=N)n(CCN3CCOCC3)c3ccccc32)cc1 (stereo unspecified)	0.0%	i	-0.6%	13.4%	i	0.2%
Cc1cc(C(=O)NCCCn2ccnc2)cs1	6.5%	i	-12.8%	-12.8%	i	10µM*
CC1CCN(c2ccc(-c3ccc(NS(=O)(=O)c4ccc(Cl)s4)cc3)nn2)CC1	-23.7%	·	·	·	·	·
COc1cc(CN2CCC(C)(NC(C)=O)CC2)cc(Nc2ccccc2)c1	12.6µM*	·	·	·	·	·
O=C(c1ccccc1)N(Cc1ccc(F)cc1)Cc1nc2ccccc2c(=O)[nH]1	26.6%	i	4.11µM*	?	i	2.8%[38.3 µM]
CCn1c2ccccc2c2cc(NC(=O)c3cccc([N+](=O)[O-])c3C)ccc21	?	?	10.3µM*	18.4µM*	?	5.2%
O=C(C1=C[C@H](c2ccc(C(F)(F)F)cc2)C[C@H](OCc2ccc(CO)cc2)O1)N1CCCCCCC1	·	?	-0.1%[9.22 µM]	?	i	2.8%
CCn1cc(S(=O)(=O)N2CCCN(Cc3ccncc3)C(c3ccccc3)CC(=O)NCC2)cn1 (stereo unspecified)	66.6%	·	·	·	·	·
O=C(COc1ccc2c(c1)CCC2)N1CCc2ccccc21	15.2%	i	?	25.9µM*	i	?
O=C(NCCCn1ccnc1)c1ccc2ccccc2c1	i	i	?	5.5%	i	0.1%
COc1cccc(C(=O)N=c2sc3cc(S(C)(=O)=O)ccc3n2C)c1	-1.2%	i	6.51µM*	1.2%	i	14.9%
Cc1cccc(N2CCN(C(=S)c3ccc([N+](=O)[O-])cc3)CC2)c1	-26.5%	i	3.7%	-3.2%	i	0.0%
c1csc(-c2nnc(NC3CCCCC3)c3ccccc23)c1	-14.3%	?	-1.6%	?	i	31.6µM*
Clc1ccc(-c2nnc3n2CCN(Cc2ccsc2)C3)cc1	1.7%[6.33 µM]	·	·	·	·	·
CC(SCc1ccccc1)C(=O)Nc1ccc2c(c1)OCO2 (stereo unspecified)	?	18.4µM*	-9.3%	0.8%	i	-1.6%
CN(C)c1ccc(C(=S)N2CCN(c3ccc([N+](=O)[O-])cc3)CC2)cc1	?	i	-11.4%	4.3%	i	3.4%
Cc1cn2c(C(=O)c3ccccc3)c(-c3ccccc3)cc2cc1-c1ccccc1	-18.4%	·	·	·	·	·
C/C(=N\NC(=O)c1c(Cl)c(C)nn1C)c1ccc(NC(=O)COc2ccc(Cl)cc2C)cc1	18.3%	i	-1.1%	20.6µM*	i	13.7%
